# Laboratory results reported in the supplement of paper PMC7724964.
# T1: MYL6 4-151 EF-hand_6 (domain begin residue: 4, domain end residue: 151), P60660
# T1 chain: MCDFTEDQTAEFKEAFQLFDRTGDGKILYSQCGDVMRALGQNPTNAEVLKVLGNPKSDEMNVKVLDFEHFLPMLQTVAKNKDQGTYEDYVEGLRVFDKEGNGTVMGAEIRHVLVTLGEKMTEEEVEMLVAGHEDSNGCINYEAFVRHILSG
# T2: NFKBIA 70-282 EF-hand_6 (domain begin residue: 70, domain end residue: 282), P25963
# T2 chain: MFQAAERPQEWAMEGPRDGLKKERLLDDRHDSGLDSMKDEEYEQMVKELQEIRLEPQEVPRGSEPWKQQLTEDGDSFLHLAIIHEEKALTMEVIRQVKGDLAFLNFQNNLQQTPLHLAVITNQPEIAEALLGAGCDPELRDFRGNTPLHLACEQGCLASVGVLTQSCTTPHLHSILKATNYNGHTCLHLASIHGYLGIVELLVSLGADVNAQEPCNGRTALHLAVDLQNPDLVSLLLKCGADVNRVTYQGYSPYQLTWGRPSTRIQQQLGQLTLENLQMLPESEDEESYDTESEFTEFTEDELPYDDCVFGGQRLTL
# T3: NR1D2 386-579 Hormone_recep (domain begin residue: 386, domain end residue: 579), Q14995
# T3 chain: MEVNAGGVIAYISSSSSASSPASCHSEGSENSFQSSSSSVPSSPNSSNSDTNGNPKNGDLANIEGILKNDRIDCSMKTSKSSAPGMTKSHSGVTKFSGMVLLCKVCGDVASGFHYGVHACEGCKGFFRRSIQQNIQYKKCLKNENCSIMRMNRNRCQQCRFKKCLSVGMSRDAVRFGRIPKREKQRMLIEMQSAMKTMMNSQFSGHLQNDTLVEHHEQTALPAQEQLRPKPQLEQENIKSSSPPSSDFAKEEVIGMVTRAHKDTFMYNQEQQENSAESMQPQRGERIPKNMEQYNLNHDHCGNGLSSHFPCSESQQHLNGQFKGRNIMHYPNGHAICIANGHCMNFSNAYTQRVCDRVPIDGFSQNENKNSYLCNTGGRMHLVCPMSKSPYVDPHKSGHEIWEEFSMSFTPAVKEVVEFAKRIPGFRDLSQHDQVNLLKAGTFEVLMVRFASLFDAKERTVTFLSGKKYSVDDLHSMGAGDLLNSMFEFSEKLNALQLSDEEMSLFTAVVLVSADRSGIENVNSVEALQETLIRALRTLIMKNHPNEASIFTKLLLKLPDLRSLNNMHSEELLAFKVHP
# T4: MDM4 26-106 SWIB (domain begin residue: 26, domain end residue: 106), O15151
# T4 chain: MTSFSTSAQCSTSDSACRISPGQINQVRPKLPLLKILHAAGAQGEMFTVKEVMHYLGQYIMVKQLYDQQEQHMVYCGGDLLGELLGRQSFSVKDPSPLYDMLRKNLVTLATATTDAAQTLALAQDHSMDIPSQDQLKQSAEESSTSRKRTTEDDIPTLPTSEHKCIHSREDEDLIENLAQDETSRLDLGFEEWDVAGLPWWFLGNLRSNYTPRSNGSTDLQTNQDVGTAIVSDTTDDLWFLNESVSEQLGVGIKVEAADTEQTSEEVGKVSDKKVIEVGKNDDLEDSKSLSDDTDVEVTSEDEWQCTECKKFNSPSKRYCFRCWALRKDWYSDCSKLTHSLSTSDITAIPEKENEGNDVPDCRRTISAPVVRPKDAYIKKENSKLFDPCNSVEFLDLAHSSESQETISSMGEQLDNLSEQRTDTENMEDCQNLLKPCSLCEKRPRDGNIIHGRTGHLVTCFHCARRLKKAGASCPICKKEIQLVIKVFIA
# T5: NR1H3 204-447 Hormone_recep (domain begin residue: 204, domain end residue: 447), Q13133
# T5 chain: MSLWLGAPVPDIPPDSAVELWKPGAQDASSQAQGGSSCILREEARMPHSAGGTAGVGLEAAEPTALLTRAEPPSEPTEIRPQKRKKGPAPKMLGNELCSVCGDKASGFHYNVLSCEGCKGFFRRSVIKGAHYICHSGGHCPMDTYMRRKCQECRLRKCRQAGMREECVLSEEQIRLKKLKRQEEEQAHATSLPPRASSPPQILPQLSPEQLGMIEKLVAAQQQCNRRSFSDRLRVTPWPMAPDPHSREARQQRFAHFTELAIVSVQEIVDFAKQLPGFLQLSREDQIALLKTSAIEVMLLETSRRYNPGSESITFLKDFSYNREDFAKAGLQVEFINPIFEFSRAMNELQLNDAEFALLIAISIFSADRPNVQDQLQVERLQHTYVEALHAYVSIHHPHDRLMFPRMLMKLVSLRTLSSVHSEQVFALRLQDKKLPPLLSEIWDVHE
# T6: NR1H2 203-460 Hormone_recep (domain begin residue: 203, domain end residue: 460), P55055
# T6 chain: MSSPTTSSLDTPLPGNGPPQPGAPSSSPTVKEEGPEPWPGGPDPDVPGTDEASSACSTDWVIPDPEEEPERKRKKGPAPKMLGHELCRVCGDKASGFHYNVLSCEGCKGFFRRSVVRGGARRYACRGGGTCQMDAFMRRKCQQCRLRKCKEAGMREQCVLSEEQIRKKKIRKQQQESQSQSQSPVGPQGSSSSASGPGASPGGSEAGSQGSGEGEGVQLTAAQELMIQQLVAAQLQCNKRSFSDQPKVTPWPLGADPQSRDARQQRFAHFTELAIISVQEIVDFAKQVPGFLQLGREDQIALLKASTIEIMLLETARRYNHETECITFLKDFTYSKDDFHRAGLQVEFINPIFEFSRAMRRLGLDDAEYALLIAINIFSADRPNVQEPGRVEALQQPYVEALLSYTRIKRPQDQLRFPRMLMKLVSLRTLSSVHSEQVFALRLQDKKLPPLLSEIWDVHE
# T7: NUP98 730-880 Nucleoporin2 (domain begin residue: 730, domain end residue: 880), P52948
# T7 chain: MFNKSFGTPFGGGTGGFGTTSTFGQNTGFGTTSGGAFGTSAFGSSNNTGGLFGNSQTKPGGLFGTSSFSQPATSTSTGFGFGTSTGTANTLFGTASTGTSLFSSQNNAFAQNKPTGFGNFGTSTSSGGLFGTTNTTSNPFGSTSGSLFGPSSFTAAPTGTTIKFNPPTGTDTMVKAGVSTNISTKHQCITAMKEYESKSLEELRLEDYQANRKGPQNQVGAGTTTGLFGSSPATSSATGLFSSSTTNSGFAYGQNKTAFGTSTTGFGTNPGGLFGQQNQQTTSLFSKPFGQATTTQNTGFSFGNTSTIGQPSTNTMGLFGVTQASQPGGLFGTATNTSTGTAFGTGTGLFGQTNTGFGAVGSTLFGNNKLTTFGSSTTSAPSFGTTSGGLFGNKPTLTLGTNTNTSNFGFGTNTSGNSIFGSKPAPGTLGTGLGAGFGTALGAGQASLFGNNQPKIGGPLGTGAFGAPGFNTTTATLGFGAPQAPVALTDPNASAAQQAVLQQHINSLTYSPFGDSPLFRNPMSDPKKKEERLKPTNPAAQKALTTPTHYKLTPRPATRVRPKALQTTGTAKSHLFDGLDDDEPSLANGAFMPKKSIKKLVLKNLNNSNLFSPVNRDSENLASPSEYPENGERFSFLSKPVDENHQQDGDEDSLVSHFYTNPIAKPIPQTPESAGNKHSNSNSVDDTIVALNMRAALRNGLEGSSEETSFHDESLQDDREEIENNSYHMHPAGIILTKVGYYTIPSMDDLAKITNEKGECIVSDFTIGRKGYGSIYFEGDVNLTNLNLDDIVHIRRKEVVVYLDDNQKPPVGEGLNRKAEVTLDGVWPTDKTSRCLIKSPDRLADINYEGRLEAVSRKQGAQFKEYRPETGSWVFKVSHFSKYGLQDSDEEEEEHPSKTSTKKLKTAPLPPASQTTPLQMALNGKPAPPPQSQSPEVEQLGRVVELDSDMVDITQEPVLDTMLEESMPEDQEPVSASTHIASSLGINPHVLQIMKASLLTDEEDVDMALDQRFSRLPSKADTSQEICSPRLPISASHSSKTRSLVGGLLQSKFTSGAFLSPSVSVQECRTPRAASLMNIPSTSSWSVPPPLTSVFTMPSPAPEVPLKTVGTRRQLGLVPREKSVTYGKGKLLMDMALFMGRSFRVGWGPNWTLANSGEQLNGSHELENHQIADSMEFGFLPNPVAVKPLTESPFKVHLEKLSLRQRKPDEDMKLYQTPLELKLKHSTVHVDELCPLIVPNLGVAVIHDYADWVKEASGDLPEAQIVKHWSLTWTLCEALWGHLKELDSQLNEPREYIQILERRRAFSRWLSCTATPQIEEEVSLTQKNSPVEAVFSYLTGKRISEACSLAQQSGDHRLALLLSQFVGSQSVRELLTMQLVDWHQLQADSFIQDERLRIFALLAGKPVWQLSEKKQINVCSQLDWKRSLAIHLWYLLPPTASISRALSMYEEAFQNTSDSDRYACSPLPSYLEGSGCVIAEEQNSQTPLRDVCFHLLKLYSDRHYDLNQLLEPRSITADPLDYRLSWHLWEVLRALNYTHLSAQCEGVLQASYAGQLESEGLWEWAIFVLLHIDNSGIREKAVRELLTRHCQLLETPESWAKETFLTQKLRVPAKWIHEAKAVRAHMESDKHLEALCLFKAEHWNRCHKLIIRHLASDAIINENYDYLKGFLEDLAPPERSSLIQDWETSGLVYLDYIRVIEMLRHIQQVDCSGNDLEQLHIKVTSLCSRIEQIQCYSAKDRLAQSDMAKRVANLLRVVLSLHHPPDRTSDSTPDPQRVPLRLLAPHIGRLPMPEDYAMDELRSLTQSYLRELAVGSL
# Legend:
# Assay in all cases: phage ELISA signal ratio (GST-PRM binding over GST background); higher = stronger binding of peptide-phage to the PRM
# [1] = molecular target: T1, MYL6 4-151 EF-hand_6 (domain begin …
# In short: (§1)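 Five rounds of selection were carried out against human peptide recognition domains fused to the C-terminus of glutathione S-transferase (GST) and expressed in 96-well plates. The M13 phage library presented randomized hexadecapeptides, cysteine-free and glycine-flanked, on the gene-8 major coat protein. For each value, the phage ELISA signal on the GST-domain fusion was divided by the signal on GST alone.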
# [2] = molecular target: T2, NFKBIA 70-282 EF-hand_6 (domain begin …
# In short: as §1
# [3] = molecular target: T3, NR1D2 386-579 Hormone_recep (domain …
# In short: as §1
# [4] = molecular target: T4, MDM4 26-106 SWIB (domain begin residue: …
# In short: as §1
# [5] = molecular target: T5, NR1H3 204-447 Hormone_recep (domain …
# In short: as §1
# [6] = molecular target: MAD2L1 2-205 HORMA (domain begin residue: 2, domain end residue: 205), Q13257
# Chain of MAD2L1 2-205 HORMA (domain begin residue: 2, domain end residue: 205), Q13257 (Q13257 whole entry): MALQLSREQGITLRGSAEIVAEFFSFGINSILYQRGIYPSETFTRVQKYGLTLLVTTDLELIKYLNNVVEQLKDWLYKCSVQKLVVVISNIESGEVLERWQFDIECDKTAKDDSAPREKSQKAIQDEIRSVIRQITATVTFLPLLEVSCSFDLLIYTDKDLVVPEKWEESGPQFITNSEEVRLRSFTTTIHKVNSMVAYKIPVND
# In short: as §1
# [7] = molecular target: T6, NR1H2 203-460 Hormone_recep (domain …
# In short: as §1
# [8] = molecular target: MSH6 89-203 PWWP (domain begin residue: 89, domain end residue: 203), P52701
# Chain of MSH6 89-203 PWWP (domain begin residue: 89, domain end residue: 203), P52701 (P52701 whole entry): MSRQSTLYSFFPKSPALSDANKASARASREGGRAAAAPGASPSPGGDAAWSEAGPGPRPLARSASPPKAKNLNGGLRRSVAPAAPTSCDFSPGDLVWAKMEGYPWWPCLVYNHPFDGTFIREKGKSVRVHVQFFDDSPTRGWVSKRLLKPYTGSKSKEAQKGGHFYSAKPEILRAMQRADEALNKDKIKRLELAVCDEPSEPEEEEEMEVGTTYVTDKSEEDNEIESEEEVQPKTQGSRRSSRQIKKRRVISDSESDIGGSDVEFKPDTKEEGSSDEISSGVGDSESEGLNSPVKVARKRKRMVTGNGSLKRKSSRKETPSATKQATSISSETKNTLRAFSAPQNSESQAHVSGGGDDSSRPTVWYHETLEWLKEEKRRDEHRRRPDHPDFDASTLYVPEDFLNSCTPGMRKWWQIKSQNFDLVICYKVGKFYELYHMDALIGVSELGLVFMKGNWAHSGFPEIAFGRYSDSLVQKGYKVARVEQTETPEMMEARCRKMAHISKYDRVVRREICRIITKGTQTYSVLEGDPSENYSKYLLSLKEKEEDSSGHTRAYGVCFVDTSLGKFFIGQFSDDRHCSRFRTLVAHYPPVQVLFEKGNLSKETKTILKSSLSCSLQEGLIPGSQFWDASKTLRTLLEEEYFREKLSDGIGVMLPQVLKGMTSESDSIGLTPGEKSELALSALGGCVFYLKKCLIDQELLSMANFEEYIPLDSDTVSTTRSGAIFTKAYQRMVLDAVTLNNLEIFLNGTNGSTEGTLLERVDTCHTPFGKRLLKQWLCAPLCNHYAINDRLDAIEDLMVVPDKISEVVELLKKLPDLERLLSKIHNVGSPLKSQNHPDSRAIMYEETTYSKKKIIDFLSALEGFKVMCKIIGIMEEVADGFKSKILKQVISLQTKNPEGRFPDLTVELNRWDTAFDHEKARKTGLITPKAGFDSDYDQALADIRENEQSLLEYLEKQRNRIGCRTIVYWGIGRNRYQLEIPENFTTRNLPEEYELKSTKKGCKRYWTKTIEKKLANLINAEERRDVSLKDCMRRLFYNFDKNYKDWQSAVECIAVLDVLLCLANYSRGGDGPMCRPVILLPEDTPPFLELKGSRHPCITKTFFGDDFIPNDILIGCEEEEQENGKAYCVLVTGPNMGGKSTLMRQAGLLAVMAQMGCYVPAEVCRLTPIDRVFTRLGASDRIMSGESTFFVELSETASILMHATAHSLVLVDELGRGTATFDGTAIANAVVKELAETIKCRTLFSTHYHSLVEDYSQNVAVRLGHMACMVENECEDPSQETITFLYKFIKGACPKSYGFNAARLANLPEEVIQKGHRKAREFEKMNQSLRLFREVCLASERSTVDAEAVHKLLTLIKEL
# In short: as §1
# [9] = molecular target: T7, NUP98 730-880 Nucleoporin2 (domain …
# In short: as §1
binder,measurement,setting,value
IFQYIVVQIGNTMYVI,phage ELISA signal ratio,[1],9.03
MYRAPDAYDDHQVYVS,phage ELISA signal ratio,[2],7.46
WQDAWMQAMEQIYPPL,phage ELISA signal ratio,[3],6.57
MPYAQMQFMDYWQELA,phage ELISA signal ratio,[4],21.3
WVDEWTDVVQPMYYYD,phage ELISA signal ratio,[2],18.3
VWPDIYPELQFLHMMY,phage ELISA signal ratio,[5],5.69
QWWVFHVGDQMYWAYV,phage ELISA signal ratio,[1],3.08
GWFHIAPPPKQAEYTE,phage ELISA signal ratio,[6],12.8
WYIIRGPMWHEPHVIE,phage ELISA signal ratio,[6],8.9
DNPNLTPGLWSWYTFF,phage ELISA signal ratio,[7],11.4
DYMAIWDHIPLKDAGF,phage ELISA signal ratio,[8],6.88
YWEHSNELDYWVEFIA,phage ELISA signal ratio,[2],5.67
same,phage ELISA signal ratio,[9],16.9
ENLTALIMAFFSETIQ,phage ELISA signal ratio,[3],9.19
FVEMWNDMMFEDWDLV,phage ELISA signal ratio,[4],26.4
